# Screen size: about 52,000 compounds; about 1,700 (3.3%) were called active. Rule as the data show it: active = survival mostly below about 52% (no sharp cut-off); inactive = mostly above about 56%. Many of the other results were omitted from the sample, so actives are more common in it than they were.
# System: Wild type
# Assay: growth inhibition of S. aureus wild type versus tarO mutant, primary screen, teichoic acid synthesis inhibitors, RN4220, OD600 (AID 463173)
# Conditions: S. aureus RN4220 wild type/DeltatarO growth, OD600, 18 h, hits give low values, screened at 18.75 µg/mL (by protocol)
row,Structure (SMILES),survival
1,Cc1ccc(C(=O)NCCSc2c(C)[nH]c3ccccc23)cc1C,19% (active)
2,Cc1ccccc1Nc1c(-c2cccnc2)nc2ccc(Cl)cn12,81% (inactive)
3,CCOc1ccc(CNC(=O)c2[nH]c3ccccc3c2Sc2ccc(C)cc2)cc1,120% (inactive)
4,CC1(C)Oc2ccc(C(=O)N3CCCC3)cc2N(CC(=O)N2CCCCC2)C1=O,101% (inactive)
5,Cc1cccc(-c2noc(-c3cccnc3NCc3ccccc3Cl)n2)c1,79% (inactive)
6,CCc1ccc(NC(=O)CSc2nc3c(sc4ccccc43)c(=O)n2CCCOC(C)C)cc1,80% (inactive)
7,COc1ccc(C2CC(=O)c3cc(-c4nc(-c5cccc([N+](=O)[O-])c5)cs4)c(=O)n(-c4cc(C)cc(C)c4)c3C2)cc1 (configuration not stated),80% (inactive)
8,CCC(C)NS(=O)(=O)c1ccc(N2CCCCS2(=O)=O)cc1 (configuration not stated),135% (inactive)
9,Cc1ccc(CNS(=O)(=O)c2ccc(C(=O)N(C)C)s2)cc1,-6% (active)
10,CCC(C)NC(=O)Cn1c(=O)n(-c2ccc(OC)c(OC)c2)c(=O)c2ccccc21 (configuration not stated),87% (inactive)
11,Cc1cc2c(cc1S(=O)(=O)NCc1ccc(F)cc1)n(C)c(=O)c(=O)n2C,85% (inactive)
12,CCOc1ccc(N2CC(c3nc4ccccc4n3CCC3CCCCC3)CC2=O)cc1 (configuration not stated),29% (inactive)
13,Nc1ccc2nc(SCCOc3ccccc3)sc2c1,108% (inactive)
14,COc1ccc(-c2cn3nc(SCC(=O)Nc4cc(C)cc(C)c4)ccc3n2)cc1,68% (inactive)
15,O=C(NCc1ccccc1)c1nc[nH]c1C(=O)NCc1ccccc1,123% (inactive)
16,Cc1c(Cl)cccc1NC(=O)CSc1nc(=O)n(Cc2ccco2)c2c1CCC2,120% (inactive)
17,O=C(Nc1ccc2nc(SCC(=O)N3CCOCC3)sc2c1)c1ccc(F)cc1,92% (inactive)
18,Cc1ccc(Cl)cc1NC(=O)c1ccc(NC(=O)N2CCSc3ncccc32)cc1,71% (inactive)
19,COc1ccc(-c2noc(=O)n2Cc2ccccc2)cc1,128% (inactive)
20,O=C(Nc1cccc(C(=O)OCc2cc(=O)n3nc(C4CC4)sc3n2)c1)c1ccc(F)cc1,81% (inactive)
21,Cc1cccc(NC(c2ccccc2C)c2ccc3ccc(C)nc3c2O)n1 (configuration not stated),-3% (active)
22,Cc1ccccc1C(=O)Nc1sc2c(c1C(=O)N1CCC(C)CC1)CCCC2,64% (inactive)
23,COc1ccc(NC(=O)c2c(NC(=O)COc3ccccc3)sc3c2CCC(C(C)(C)C)C3)cc1 (configuration not stated),77% (inactive)

row,Structure (SMILES),survival
1,Cc1c(Cl)cccc1NC(=O)Cn1nnc(-c2nc(-c3ccccc3)no2)c1N,55% (inactive)
2,CC1CCCCN1CC(=O)N1CCCc2c1c(=O)oc1ccc(OCc3ccccc3)cc21 (configuration not stated),43% (inactive)
3,Cc1nn(-c2ccccc2)c(-n2cccc2)c1C(=O)NCCc1ccc(Cl)cc1,2% (active)
4,CCCCN1C(=O)c2[nH]nc(-c3ccccc3O)c2C1c1cc(Br)c(O)c(OC)c1 (configuration not stated),10% (active)
5,CC(C)NC(=O)/C=C/c1ccc2c(c1)OCO2,110% (inactive)
6,CCCCCCn1c(/C=C/c2ccccc2)nc2ccccc21,0% (active)
7,CCOc1ccccc1NC(=O)c1ccc(F)c(S(=O)(=O)NCc2ccc3c(c2)OCO3)c1,63% (inactive)
8,CCOC(=O)c1cc(S(=O)(=O)Nc2cc(C)c(Cl)cc2OC)[nH]n1,98% (inactive)
9,Cc1ccc(-n2c(SCC(=O)N3CCc4ccccc43)nc3c([nH]c4ccccc43)c2=O)cc1,120% (inactive)
10,CCCCn1cc(S(=O)(=O)c2ccc(CC)cc2)c(=O)c2cc(F)c(N3CCOCC3)cc21,73% (inactive)
11,FC(F)(F)c1cccc(Nc2c3c(nc4ccc(Cl)cc24)CCC3)c1,5% (active)
12,CC1=C(C(=O)Nc2ccccc2)C(c2ccc(Br)cc2)n2nc(CCCO)nc2N1 (configuration not stated),79% (inactive)
13,Cc1cccc(N2CCN(C(=O)c3ccc4nc(N5CCC(C)CC5)sc4c3)CC2)c1C,1% (active)
14,Cc1ccc(CCNC(=O)c2ccc(CSCc3ccccc3Cl)o2)cc1,72% (inactive)
15,Cc1ccc(NC(=O)C(=O)NCCc2sc(-c3ccc(Cl)cc3)nc2C)cc1C,126% (inactive)
16,CCc1ccccc1NC(=O)c1cc(S(=O)(=O)N2CCCC2)cn1C,84% (inactive)
17,Cc1ccc(N2C(=O)SC(N(CC(=O)O)c3ccccc3)C2=O)cc1 (configuration not stated),112% (inactive)
18,CCc1ccccc1NC(=O)C(C)n1c(=O)cc(C)c2c(C)nn(-c3ccccc3)c21 (configuration not stated),72% (inactive)
19,COc1ccc2cc(C(=O)NCc3ccc4c(c3)CCN4C(=O)c3ccccc3)[nH]c2c1,-3% (active)
20,COc1ccccc1CN1CCNC(=O)C1=O,77% (inactive)
21,CCOC(=O)c1noc2nc(C)n(CC(=O)Nc3ccccc3F)c(=O)c12,124% (inactive)
22,O=C(NCCc1ccc(Cl)cc1)c1ccc2nc(CCc3ccccc3)oc2c1,59% (inactive)
23,COC(=O)c1ccc(NC(=O)N2CCC(CN3CCc4ccccc4C3)CC2)cc1,1% (active)

row,Structure (SMILES),survival
1,Cc1ccc(CCNC(=O)c2ccc(CS(=O)(=O)Cc3ccccc3F)o2)cc1,71% (inactive)
2,O=C(Nc1nc2ccccc2s1)c1ccc(S(=O)(=O)N2CCCC2)cc1,80% (inactive)
3,O=c1cc(-c2ccccc2)nc(SCc2nc(-c3cccc(C(F)(F)F)c3)no2)[nH]1,83% (inactive)
4,COC(=O)c1cc(-c2ccc(C)cc2)c2c(=O)n(C)c(=O)n(C)c2n1,105% (inactive)
5,COc1ccccc1N1CCN(c2cc(C)nc3nc(-c4ccc(Cl)cc4)nn23)CC1,78% (inactive)
6,Cn1c(=O)cc(OCC(=O)NCc2ccc(F)cc2Cl)c2ccccc21,117% (inactive)
7,CCCNC(=O)c1cc2n(n1)CCCN(Cc1ccc(C)cc1)C2=O,129% (inactive)
8,Cc1nn(CCC(=O)N2CCN(c3ccccc3)CC2)c(C)c1S(=O)(=O)N1CCCC1,-6% (active)
9,Clc1ccc(CCNc2nc3ccccc3c3nc(-c4ccccc4)nn23)cc1,38% (inactive)
10,CC(=O)NC1N=C(C)N(c2ccccc2)C1=O (configuration not stated),101% (inactive)
11,COCCCNC(=O)CSc1nc2cc3c(cc2c(=O)n1CCCCCC(=O)NCc1ccc(OC)cc1)OCO3,1% (active)
12,COc1cccc(Nc2nc3ccccc3c3nncn23)c1,84% (inactive)
13,CCn1c(SC)nnc1C1CCCN(C(=O)Cc2cccnc2)C1 (configuration not stated),89% (inactive)
14,Cc1nc2c(C(=O)NCCc3ccc(Cl)cc3)c[nH]n2c(=O)c1Cc1ccc(Cl)cc1,-14% (active)
15,Nc1nn(-c2ccccc2)nc1C(=O)OCc1ccccc1,85% (inactive)
16,Cn1cc(-c2cc3n(n2)CCC(=O)N3CCCC(=O)NCc2ccccc2)c2ccccc21,76% (inactive)
17,Cc1ccc(CCNc2nc3ccccc3c3nc(-c4ccccc4)nn23)cc1,73% (inactive)
18,COC(=O)c1ccc([C@@H]2Nc3c(OC)ccc(C)c3[C@@H]3C=CC[C@@H]32)cc1,77% (inactive)
19,CCCn1c2ccccc2c2cnn(CC(=O)NCC3CCN(Cc4ccccc4C)CC3)c(=O)c21,14% (active)
20,COc1cccc(CNc2ccc3c(c2)ncn3C)c1OC,121% (inactive)
21,Cc1ccccc1COC(=O)c1nn(-c2ccccc2)nc1N,-9% (active)
22,Cc1cn2c(=O)cc(COC(=O)c3ccc(NC(=O)COc4ccccc4F)cc3)nc2s1,85% (inactive)
23,Cc1ccc(N(C)C(=O)C2CCN(S(=O)(=O)c3cn(C)cn3)CC2)cc1,10% (active)

row,Structure (SMILES),survival
1,Cc1noc(-c2ccc(-c3noc(-c4ccc(Cl)cc4)n3)cc2)n1,87% (inactive)
2,CCOC(=O)N1CCc2c(sc3c2c(=O)n(-c2ccc(Cl)cc2)c(=O)n3Cc2cccc(OC)c2)C1,120% (inactive)
3,Cc1ccc2c(c1)-c1ncc(C(=O)c3cc(Br)ccc3O)cc1CO2,56% (inactive)
4,COc1ccc2c(c1)c1c(c(=O)n(-c3ccc(C)cc3)c(=O)n1CC(=O)NCc1ccc(C)cc1)n2C,70% (inactive)
5,CCc1ccc(NC(=O)CC2C(=O)N(c3cccc(C)c3)C(=O)N2Cc2cccs2)cc1 (configuration not stated),-3% (active)
6,O=S(=O)(c1ccc2nc(N3CCN(c4cccc(Cl)c4)CC3)ccc2c1)N1CCCCC1,55% (inactive)
7,CC(C)c1ccc(C2c3c(-c4ccccc4O)n[nH]c3C(=O)N2CCc2ccccc2)cc1 (configuration not stated),64% (inactive)
8,CC(C)(C)n1nnnc1C(c1ccc2ncccc2c1)N1CCc2ccccc21 (configuration not stated),111% (inactive)
9,CC(C)(C)OC(=O)N1CCC(c2c(C(=O)N3CCN(c4ncccn4)CC3)cnn2-c2ccc(F)cc2F)CC1,1% (active)
10,COc1ccccc1CCNC(=O)Cn1ccc2cc(S(=O)(=O)N3CCCCC3)ccc21,87% (inactive)
11,CCCN1C(=O)C(O)(CC(=O)c2ccc(C(C)C)cc2)c2ccccc21 (configuration not stated),129% (inactive)
12,CCOc1ccccc1N1CC(c2nc3ccccc3n2CCOc2ccccc2OC)CC1=O (configuration not stated),107% (inactive)
13,COc1ccc(Nc2nn(-c3ccc(OC(F)(F)F)cc3)nc2C(C)=O)cc1,95% (inactive)
14,COc1ccc(NC(=O)C(Cc2ccccc2)n2cccc2)cc1OC (configuration not stated),82% (inactive)
15,CC(C)c1ccc(NC(=O)C(Cc2ccccc2)n2cccc2)cc1 (configuration not stated),13% (active)
16,COc1ccc(Cn2c(CNS(=O)(=O)c3ccc(Cl)s3)nc3cccnc32)cc1,78% (inactive)
17,O=C(CCSCc1ccccc1Cl)N1CCN(c2cccc(Cl)c2)CC1,75% (inactive)
18,O=S(=O)(c1ccccc1)c1nc(-c2cccs2)oc1SCc1ccc(F)cc1,61% (inactive)
19,c1cc2c(cc1CNC1CCCC1)OCO2,104% (inactive)
20,COc1ccc(CNC(=O)CCS(=O)(=O)c2ccc3c(c2)CC(C)N3C(=O)C2CC2)cc1 (configuration not stated),76% (inactive)
21,CC(C)c1ccc2oc(-c3cc(NC(=O)c4cccs4)ccc3Cl)nc2c1,7% (active)
22,CC1CCCc2sc3nc(SCC(=O)c4ccc(Br)cc4)nc(N)c3c21 (configuration not stated),66% (inactive)
23,CCC(C)NC(=O)Cn1c(=O)n(CC2CCC(C(=O)NC)CC2)c(=O)c2sccc21 (configuration not stated),70% (inactive)
